Measurements: ChEMBL document CHEMBL4513216, “Probing the Open Global Health Chemical Diversity Library for Multistage-Active Starting Points for Next-Generation Antimalarials” (ACS Infect Dis, 2020)
About 8,600 (12%) of roughly 69,000 compounds showed an effect of 50% or more. This excerpt belongs to a sample that is enriched for strong results.

system: Plasmodium berghei; test: Screen against P. berghei liver stage (PbLuc), transformed with Luciferase, at 10uM; type: functional, HepG2; settings: tested at 10 uM

Row | Structure (SMILES) | INHIBITION [%]
1 | CCNC(=O)CN1CCCC(c2ccc(C(=O)O)cc2)C1 (configuration not stated) | 45
2 | COCCN(C)C(C)c1cccc(S(N)(=O)=O)c1 (configuration not stated) | -29.8
3 | Cc1cnc(CC2COCCN(C(=O)c3cncs3)C2)cn1 (configuration not stated) | 21.5
4 | CNC(=O)NC(=O)CCSc1ccccc1Cl | 41.8
5 | Cc1cnn(CC2CCCN2CC(=O)N(C)Cc2ccsc2)c1 (configuration not stated) | 34.5
6 | CC(CNC(=O)c1ccc(F)cc1I)N1CCCC1 (configuration not stated) | 55.8
7 | CN(Cc1ccccc1)CC(C)(C)NC(=O)c1ccon1 | 38.7
8 | Cc1nc(NCCc2ccccc2)cc(C(=O)N2CCOCC2)n1 | 38.5
9 | Cn1ncc(C(=O)N2CCN(S(C)(=O)=O)CC2)c1Cl | -10.95
10 | CS(=O)(=O)N1CCN(C(=O)C2CSCCC(=O)N2)CC1 (configuration not stated) | 60
11 | OC1(CN2CCCC2)CCCN(Cc2cnc(-c3ccccc3)nc2)C1 (configuration not stated) | 45.7
12 | CC(Oc1ccccc1)C(=O)N1CCCN(Cc2cscn2)CC1 (configuration not stated) | 27.25
13 | Cc1nn(C)c(C)c1C1CCCN1Cc1nc(C2CC2)no1 (configuration not stated) | 21.2
14 | O=C(CCNC(=O)c1ccccc1)Nc1ccncc1 | 1.58
15 | CC(C)n1nc2c(cc1=O)CN(Cc1nc(-c3ccoc3)no1)CC2 | 77.9
16 | Cc1nn2cc(CCNC(=O)c3cc(C(C)C)no3)nc2s1 | -97.2
17 | N#CC1(NC(=O)c2cc(Cl)ccc2OC(F)F)CCOCC1 | 45.4
18 | CCc1nccn1C1CCCN(C(=O)c2ccc(-n3ccnc3)cc2)C1 (configuration not stated) | 33.3
19 | CC(=O)Nc1nc(C2CCN(C(C)=O)CC2)cs1 | 27.9
20 | Cc1noc(C)c1CN1CCCC2(CCN(C(=O)N3CCOCC3)C2)C1 (configuration not stated) | 26
21 | c1cc(-c2nccn2CCc2nc3c(s2)CCC3)ccn1 | 11.6
22 | COc1cc(S(=O)(=O)N2CCc3ccc(F)cc32)cc(C(=O)O)c1OC | 42.9

Row | Structure (SMILES) | INHIBITION [%]
23 | c1cncc(COCc2n[nH]c3c2CN(Cc2ccco2)C3)c1 | 61.9
24 | C[C@H]1CN(Cc2cnn(C)c2)C[C@@]12CCN(Cc1cccnc1)C2=O | 48.2
25 | Cc1cn[nH]c1C1COCCN1C(=O)c1cc(F)ccc1F (configuration not stated) | 22.8
26 | Cn1cc(N2C(=O)C[C@@H]3[C@@H]2CCN3C(=O)c2ccco2)cn1 | 12.2
27 | Cc1nc(C)n(C2CCCN(C(=O)c3ccccc3C)C2)n1 (configuration not stated) | 31.1
28 | COc1ccc2[nH]c3c(N(C)CC4OCCO4)ncnc3c2c1 | -112
29 | CN1CC[C@H]2[C@H](C[C@@H](CN3CCCC3)N2c2nccs2)C1 | 34.5
30 | COc1ccc(CN2CCC3(CC2)CCN(CCN(C)C)C3=O)cc1 | -17.1
31 | CCC(=O)Nc1cccc(C(=O)NCCC2=CSC3=NCCCN23)c1 | 50.3
32 | COc1cccc(CN2CCCCCC2c2sccc2C)c1O (configuration not stated) | 23.5
33 | CC(C)NC(=O)CC1CC2(CCN(CC3CC3)CC2)Oc2ccccc21 (configuration not stated) | -2.35
34 | CN(C(=O)c1ccccc1N(C)S(C)(=O)=O)c1ccc(C(C)(C)C)cc1 | 31.2
35 | COCCNC(=O)[C@H]1CN(Cc2cccs2)C[C@H]2OCC[C@@H]12 | 43.9
36 | O=c1[nH][nH]cc1-c1ccnc(NCCc2cccc(O)c2)n1 | 63.4
37 | NC(=O)CC1CCN(C(=O)CCOc2ccc(Cl)cc2)CC1 | 23.2
38 | CCOc1ccc2nc(CN3CCC(CN)C3)ccc2c1 (configuration not stated) | 57.5
39 | COC(=O)c1cccc(C(=O)NCc2ccc(C)o2)n1 | 39.1
40 | CCc1ccc(C2CC(=O)Nc3c2c(=O)n(C)c2ncnn32)cc1 (configuration not stated) | 0.207
41 | N#Cc1cccc(N2CCC(CO)(CCCc3ccccc3)CC2)n1 | 22
42 | CCC(=O)NC1CCCN(C(=O)c2ccc(OCC3CC3)nc2)C1 (configuration not stated) | 78.8
43 | CCOc1ccc(Cl)cc1C1CCCN1 (configuration not stated) | 18.2
44 | CS(=O)(=O)N1CCC[C@]2(C[C@@H](Oc3ncccc3F)CO2)C1 | 26.2

Row | Structure (SMILES) | INHIBITION [%]
45 | CCC(CC)n1nc(C)cc1NC(=O)C1CCCO1 (configuration not stated) | -56.4
46 | COCCN1CCC(CN(C)c2nc3c(s2)c(C)nn3C)C1 (configuration not stated) | 48.5
47 | Cc1ccc2c(c1)C(=O)NCC1(CCN(C(=O)c3ccnn3C)CC1)O2 | 8.72
48 | COc1cc(C(=O)N(Cc2ccco2)C2CC2)cc2c1OCCO2 | -2.37
49 | Nc1cc2c(nn1)CCN(C(=O)Cc1ccc3c(c1)CCCC3)C2 | 8.4
50 | CNC(=O)Cn1ccc2ccc(NC(=O)NC(C)C(C)C)cc21 (configuration not stated) | 15.5
51 | Cc1cc(NC(=O)CN2CCOC(CN(C)C)C2)n(C)n1 (configuration not stated) | 4.35
52 | CCOC(=O)c1sc(NC(=O)CN2C(=O)CCC2=O)c(C#N)c1C | 32.2
53 | Cc1nc(CC(=O)N2CCCC2Cn2cccn2)cs1 (configuration not stated) | 19.4
54 | CCc1noc(CN(C)CC(c2cccs2)N2CCOCC2)n1 (configuration not stated) | 60.5
55 | COc1ccc(-c2ccnc(N)c2)c(OC)c1 | -10.5
56 | COc1cc(CN(C)C(C)c2ccccn2)cc2c1OCO2 (configuration not stated) | 58.6
57 | Cc1cc(C2CCCN(CCCS(N)(=O)=O)C2)n[nH]1 (configuration not stated) | 16.8
58 | CC(O)CN1CCN(C(=O)c2ccc3c(c2)COC3)CC1 (configuration not stated) | 60.5
59 | O=C(Nc1ccc(F)cc1)C1CSCN1 (configuration not stated) | 3.38
60 | CC(C)(CNC(=O)COc1cccc(F)c1)C(N)=O | 46.75
61 | Cc1ccc(CC(=O)NC(C)C(=O)N2CCS(=O)(=O)CC2)cc1 (configuration not stated) | -11.1
62 | CC(C)COCCCNC(=O)NC(C)c1ccc(-n2cncn2)cc1 (configuration not stated) | -12.3
63 | Fc1cnc(N2CCCC3(CCN(Cc4ccoc4)C3)C2)nc1 (configuration not stated) | 40.4
64 | O=C(c1cc(=O)n(-c2ccccc2)[nH]1)N1CCOC(C(F)(F)F)C1 (configuration not stated) | 63.6
65 | CCCC(=O)NC(C)c1nnc2n1CCC2 (configuration not stated) | 3.73
66 | Cc1occc1C(=O)N1Cc2nccn2CC(CN2CCCC2)C1 (configuration not stated) | 31.2

Row | Structure (SMILES) | INHIBITION [%]
67 | CCc1nc(C)sc1CN1CC[C@](O)(CC)[C@H](O)C1 | -31.7
68 | COCC(=O)N1C[C@H]2CN(Cc3cccc(F)c3)C(=O)[C@H]2C1 | 50.9
69 | Cn1nnc2c(N3CC(C(=O)NCc4ccccc4F)C3)ncnc21 | 15.7
70 | CC(NC(=O)C1CCCC1)c1nc(-c2ccccc2)c[nH]1 (configuration not stated) | 31.7
71 | CC(C)NCC1OCCc2cn(C)nc21 (configuration not stated) | 55.5
72 | O=C(CCN1CCOC(Cn2cccn2)C1)NC1CCCCC1 (configuration not stated) | -107
73 | N#Cc1ccccc1CN(CCO)Cc1ccsc1 | 36.4
74 | Cc1cc(C)n(CC(C)NCc2nncn2C2CCCCC2)n1 (configuration not stated) | -47.9
75 | COc1ccc2cc(NC(=O)CCCNc3ncccn3)cnc2c1 | 46.1
76 | Cc1nc2cc(C(=O)N3C[C@@H](NS(C)(=O)=O)[C@H](C(C)C)C3)ccc2[nH]1 | 39
77 | Cc1cnn(CCNCC(=O)Nc2ccc(Br)cn2)c1 | -37.7
78 | CC(NC(=O)Cn1cccn1)c1ccc2c(c1)OCCCO2 (configuration not stated) | 62.1
79 | O=C(NC1CC1)N1C[C@@H]2CCN(C(=O)c3cscn3)[C@@H]2C1 | -1.28
80 | O=C(NCc1nc(NC2CCCC2)c2cc(Cl)ccc2n1)c1cncs1 | 68.6
81 | COCC1CN(c2ccc(C)nn2)Cc2cnn(C)c21 (configuration not stated) | 20.6
82 | Cc1cnc(C(=O)N2CCCC(n3cncn3)C2)cn1 (configuration not stated) | 41.5
83 | CCN(CC)Cc1ccc(C(=O)NC2CCc3cc(Cl)ccc32)o1 (configuration not stated) | 50.5
84 | CC(C)(O)CCc1cccc(C(=O)N2CCC[C@H]2CN2CCCC2)c1 | 1.56
85 | O=C(NC(C(=O)Nc1cc[nH]n1)c1ccccc1)C1CCC1 (configuration not stated) | 50.7
86 | O=S(=O)(CC1CCCN1S(=O)(=O)c1cccnc1)c1ccccc1 (configuration not stated) | 13.2
87 | CN(C)C[C@H]1OC[C@@H]2CCN(C(=O)c3ccco3)C[C@@H]21 | -4.56
88 | COc1cc(N2C[C@@H]3COC[C@]3(C(=O)NC3CC(F)(F)C3)C2)ncn1 | 31.4

Row | Structure (SMILES) | INHIBITION [%]
89 | CC(=O)Nc1nc(CS(=O)(=O)Cc2ccccc2)cs1 | 55.4
90 | O=S(=O)(N1CCCC1)N1CCc2sccc2C1 | 82.4
91 | Nc1cc(-c2c[nH]nc2C2CCCN2S(=O)(=O)c2ccccc2)ccn1 (configuration not stated) | 39.1
92 | CC(C)[C@@H]1CN(C(=O)NCCc2ccccc2)C[C@H]1NS(=O)(=O)N(C)C | 41.3
93 | N#Cc1ccc(CCC(=O)N2CCCC(n3cncn3)C2)cc1 (configuration not stated) | 19.2
94 | COC[C@]1(O)CCN(C2CCN(c3ccc(OC)cc3)CC2)CC1(C)C | 23.9
95 | COc1ccccc1OC1CN(C(=O)c2ccccc2C(C)=O)C1 | 65.7
96 | CCn1cc(CN2CCCC3(CCC(=O)N(CCC(C)C)C3)C2)cn1 (configuration not stated) | 65.2
97 | CNC(=O)C1(CCCc2cnccn2)CCN1Cc1ccc(C)cc1 (configuration not stated) | 24.585
98 | CCC(C(=O)NCCc1nc(C)cc(C(F)(F)F)n1)n1cccn1 (configuration not stated) | 57
99 | Cc1cc(C)c(CNC(=O)N(C)Cc2ccc(F)cc2)c(=O)[nH]1 | 7.27
100 | CCN1CC(O)CN(C(=O)c2ccc(SC)cc2)CC1=O (configuration not stated) | 47.2
101 | CN1C(=O)[C@@H]2CC[C@H]1CN(C(=O)c1csc(Cc3ccccc3)n1)C2 | 35.3
102 | CNC(=O)[C@@H]1C[C@H]2CN(C(=O)c3ccco3)C[C@H]2N1C(C)C | 16.4
103 | COc1ccc(C)cc1C(=O)N1CCCC(n2nc(C)nc2C)C1 (configuration not stated) | -9.37
104 | Cc1cc(C)c2c(N3CCC(C(=O)N4CCCC4)CC3)ncnc2n1 | 42.8
105 | CCCN1CCN(C(=O)c2cc3ccccc3cn2)[C@H]2CS(=O)(=O)C[C@H]21 | 43.9
106 | CN1CCN(Cc2cccnc2)C2(CCN(C3CCOCC3)C2)C1=O (configuration not stated) | -33.9
107 | COCCOCC1(CNCc2ccc(OC)cc2)C[C@@H](O)[C@@H](O)C1 (some centres not stated) | -1.12
